Screens from PubChem.
aSyn 5UTR act – Activators working through SNCA 5'UTR binding (MLPCN); alpha-synuclein 5'UTR reporter, activators screen; activity score, % (tested at 7.5 µM), hits read low; actives 7.1% (n = 300,000); AID 1814; in the data active = activity score below about -60%
* hit, by the source's call. Only a sample is shown.

`CCC(=O)Nc1cccc(-c2ccc(N3CCN(C)CC3)nn2)c1` gave aSyn 5UTR act -73*.
`C/C(=N\NC(=O)c1ccc(CN2CCOCC2)cc1)c1ccc(NC(=O)c2ccccc2)cc1` gave aSyn 5UTR act -77*.
Screening O=C(NNC(=S)Nc1ccccc1)c1ccccc1[N+](=O)[O-] returned aSyn 5UTR act -77*.
Screening O=c1[nH]c2ccccc2cc1-c1nnn(-c2ccc(F)cc2)n1 returned aSyn 5UTR act -103*.
`O=C(Nc1ccc2ccccc2n1)c1ccccc1` gave aSyn 5UTR act -74*.
Screening Clc1ccc(-c2nnc(NC3=NCCCCC3)o2)cc1 returned aSyn 5UTR act 75.
O=C(/C=C/c1ccccc1)c1c[nH]c2ccccc12 was read as aSyn 5UTR act -98*.
`Cc1ccc(S(=O)(=O)N2CCCC2CNC(=O)C(=O)Nc2ccc(F)cc2)cc1` (stereo not drawn) gave aSyn 5UTR act -74*.
For Cc1cccnc1NC(=O)COc1ccc2c(c1)CCC2 the results were aSyn 5UTR act -94*.
`Cc1nn(-c2ccccc2)c(/N=C/c2ccc(O)cc2)c1-c1ccccc1` gave aSyn 5UTR act -134*.
Screening CCc1cc(C(=O)O)c(NC(=O)/C=C/c2ccc(OC)cc2)s1 returned aSyn 5UTR act -119*.
For CN(C)c1ccc(N=Nc2cccc3ccoc23)cc1 the results were aSyn 5UTR act -136*.
`CCC(=O)NCCc1nc2cc(NC(=O)c3cccc([N+](=O)[O-])c3)ccc2n1C` gave aSyn 5UTR act -70*.
`COc1ccc(C(=O)Nc2ccc(S(=O)(=O)N(C)c3ccccc3)cc2)cc1` gave aSyn 5UTR act -74*.
For Cc1cc(C)nc(N/N=C/c2ccccc2OCc2ccc(Cl)cc2)n1 the results were aSyn 5UTR act -80*.
Screening CCOc1ccc(-c2nc(CSc3nnc(N)s3)cs2)cc1 returned aSyn 5UTR act -90*.
Screening O=C(NNC(=O)c1cc2ccccc2cc1O)c1cccs1 returned aSyn 5UTR act -193*.
`CN(C)S(=O)(=O)c1ccc(C(=O)NCCOc2ccccc2)cc1` gave aSyn 5UTR act -106*.
CCSc1nnc2c(n1)[nH]c1c(C)cccc12 was read as aSyn 5UTR act -208*.
For COc1ccc(-c2cc3ncnc(Cl)c3s2)cc1 the results were aSyn 5UTR act -69*.
Cc1cc([N+](=O)[O-])ccc1NC(=O)c1csc(C)c1C was read as aSyn 5UTR act -98*.
For CCCOc1ccc(-c2cnc(N)s2)cc1 the results were aSyn 5UTR act -158*.
`CCc1ccc(NC(=O)c2ccccc2Br)cc1` gave aSyn 5UTR act -144*.
Screening c1ccc(N2CCN(c3nc(-c4ccccn4)nc4ccccc34)CC2)cc1 returned aSyn 5UTR act -78*.
Screening CC(C)C(=O)Nc1cccc(-c2csc(-c3ccccc3)n2)c1 returned aSyn 5UTR act -70*.
Screening Cc1cccc(Cn2c(O)c(N=NC(=S)Nc3ccccc3F)c3ccccc32)c1 returned aSyn 5UTR act 61.
COc1ccc(/C=C(\CC(=O)O)c2nc3ccccc3o2)cc1 was read as aSyn 5UTR act -109*.
Screening CCc1cc(C(=O)Nc2ccc(OC)nc2)sc1C returned aSyn 5UTR act -95*.
`O=C(N[C@@H](Cc1ccccc1)C(=O)NC1CCCCCC1)c1ccco1` gave aSyn 5UTR act -78*.
For CCOc1ccc(C(=O)N/N=C/c2ccccc2[N+](=O)[O-])cc1 the results were aSyn 5UTR act -126*.
For O=C(NC1=NCCS1)C1COc2ccccc2O1 (stereo not drawn) the results were aSyn 5UTR act 98.
`CC(=O)c1sc(N/N=C\c2ccccc2O)nc1C` gave aSyn 5UTR act -188*.
`CC1CCN(c2nc3ccc(C(=O)NCCCN4CCCCC4C)cc3s2)CC1` (stereo not drawn) gave aSyn 5UTR act -277*.
For Cc1ccc(NC(=O)CC(=O)c2ccccc2)cc1C the results were aSyn 5UTR act -117*.
Cc1ccc2c(c1)COc1c3ccc(C(=O)N[C@@H](CO)C(C)C)cc3nn1-2 was read as aSyn 5UTR act -144*.
Cc1cc(NC(=O)c2ccc([N+](=O)[O-])cc2Cl)no1 was read as aSyn 5UTR act -129*.
For CCOc1cc(NC(=S)N2CCC(C(N)=O)CC2)c(C(=O)OC)cc1OCC the results were aSyn 5UTR act 32.
Screening CC1=C(CC(=O)c2ccccc2)C(=O)c2ccccc2C1=O returned aSyn 5UTR act -79*.
For O=[N+]([O-])c1ccc(N/N=C/c2sc(N3CCOCC3)nc2-c2ccccc2)c(S(=O)(=O)Nc2ccc(Cl)cc2)c1 the results were aSyn 5UTR act 76.
